Hit rate of the full screen: of about 310,000 compounds, about 1,200 (0.39%) were called active. No rule for the calls is given here. Not all results are given here. Entries with a potency or affinity are not part of this list.
The compounds below were run against Large T antigen (Simian virus 40) (UniProt P03070) (assay: TAg ATPase/helicase activity blockers – biochemical (AID 1903)). Conditions: SV40 large T antigen ATPase/helicase inhibition assay; at 20 µM; active compounds read high.
Chain of Large T antigen (Simian virus 40) (P03070 whole entry, looked up): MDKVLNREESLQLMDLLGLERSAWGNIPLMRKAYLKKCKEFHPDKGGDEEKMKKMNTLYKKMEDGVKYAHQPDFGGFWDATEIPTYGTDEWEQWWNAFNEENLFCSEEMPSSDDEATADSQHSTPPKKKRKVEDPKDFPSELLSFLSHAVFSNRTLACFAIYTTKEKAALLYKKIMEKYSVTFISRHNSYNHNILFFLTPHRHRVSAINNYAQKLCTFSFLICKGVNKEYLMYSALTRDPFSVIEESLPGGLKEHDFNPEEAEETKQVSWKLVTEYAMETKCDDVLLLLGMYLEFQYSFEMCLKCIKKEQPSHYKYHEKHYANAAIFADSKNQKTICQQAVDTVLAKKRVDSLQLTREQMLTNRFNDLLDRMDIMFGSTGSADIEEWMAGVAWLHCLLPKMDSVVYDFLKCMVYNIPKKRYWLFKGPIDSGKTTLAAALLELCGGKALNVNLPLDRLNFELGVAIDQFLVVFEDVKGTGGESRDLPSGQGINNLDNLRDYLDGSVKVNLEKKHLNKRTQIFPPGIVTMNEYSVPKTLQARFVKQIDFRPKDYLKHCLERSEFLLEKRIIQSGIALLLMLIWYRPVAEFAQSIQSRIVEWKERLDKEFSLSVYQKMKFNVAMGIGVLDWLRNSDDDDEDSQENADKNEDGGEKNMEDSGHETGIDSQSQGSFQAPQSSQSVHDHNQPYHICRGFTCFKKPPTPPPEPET

inhibition, inactive:
Cc1ccc(S(=O)(=O)N2CCC(C(=O)NNC(=O)c3ccc(F)cc3)CC2)cc1 7.95%
Cc1ccc(C)c(CSc2nnc(-c3ccccn3)n2N)c1 4.69%
COc1ccccc1-n1c(=O)c2c3c(sc2n2c(=S)[nH]nc12)CCC3 30.3%
CSc1nnc2n(-c3ccccc3)c(=O)c3c4c(sc3n12)CCC4 3.42%
CCSc1nnc2n(-c3ccc(OC)cc3)c(=O)c3c4c(sc3n12)CCCC4 2.78%
Cc1nnc2n(-c3ccccc3)c(=O)c3c4c(sc3n12)CCCC4 4.53%
COc1ccc(-n2c(=O)c3c4c(sc3n3c(=S)[nH]nc23)CCCC4)cc1 2.8%
Cc1cccc(-n2c(=O)c3c4c(sc3n3c(=S)[nH]nc23)CCC4)c1 34.1%
COc1ccccc1C1(O)C(=O)Nc2ccc(C)cc21 (stereo unspecified) 9.43%
CS(=O)(=O)N1CCN(c2ncnc3c2cnn3-c2ccccc2)CC1 1.55%
CC1=CC(=C(C#N)C#N)C=C(C)N1CCN1CCN(C(=O)Nc2ccc(Cl)c(Cl)c2)CC1 3.99%
Cc1ccc(C)n1-c1sc2c(c1C#N)CCCC2 7.49%
Cc1cc(/C=C2/NC(=O)NC2=O)c(C)n1-c1sc2c(c1C#N)CCCC2 17.3%
CCOC(=O)N1CCC(N2CCN(S(=O)(=O)c3ccc(OC)cc3)CC2)CC1 4.73%
COc1ccc(OC)c(-n2c(SCC(=O)Nc3cc(C)on3)nnc2-c2c[nH]c3ccccc23)c1 -1.81%
CCN1CC2([N+](=O)[O-])CC=C(OC)C([N+](=O)[O-])(C1)C2 (stereo unspecified) -0.47%
N#CCn1c(Cc2ccccc2)nc2ccccc2c1=O 10.6%
CN(C)Cc1nc2ccccc2c(=O)n1CC#N 8.3%
O=Cc1cn(-c2ccccc2)nc1-c1ccc(F)cc1 3.65%
Cc1ccc2c(c1)N(C(=O)CCC(=O)N1CCCCC1)CCO2 9.22%
COc1ccc(-c2cc(-c3ccco3)[nH]c(=O)c2C#N)cc1 33.2%
N#Cc1c(-c2ccccc2)cc(-c2ccccc2)[nH]c1=O -4.42%
N#Cc1c(-c2cccc(Br)c2)cc(-c2ccco2)[nH]c1=O 4.79%
COc1ccc(-c2cc(-c3ccco3)[nH]c(=O)c2C#N)cc1OC 33.5%
O=C(NCCN1CCCCCC1)C1CCC(CNS(=O)(=O)c2cccc3cccnc23)CC1 (stereo unspecified) 10.5%
CCCN1CCN(CCCNC(=O)CCN2C(=O)COc3ccccc32)CC1 15.1%
COc1ccc(CCNC(=O)Cn2cnc3scc(-c4ccccc4)c3c2=O)cc1OC 5.46%
Cn1nc(C(=O)Nc2ccc(S(=O)(=O)N3CCCC3)cc2)ccc1=O 0.66%
Cc1ccc(C(=O)Nc2ccncc2)cc1[N+](=O)[O-] 13%
Nc1n[nH]c(N)c1N=Nc1ccc(F)cc1 13.8%
Cc1ccc(N=Nc2c(N)n[nH]c2N)cc1 25%
COc1cc2[nH]c3c(=O)n4c(nc3c2cc1OC)SCCC4 7.73%
Cc1cccc(NNC(=O)C2CCC2)c1 10.2%
N#Cc1c(NC(=O)/C=C/c2ccco2)sc2c1CCCC2 11.5%
N#Cc1c(NC(=O)c2ccco2)sc2c1CCC2 28.5%
O=C(CCc1nnc2ccc(NCc3ccco3)nn12)Nc1ccccc1F 14.6%
CCN(c1ccccc1)S(=O)(=O)c1cccc(C(=O)NCC(c2ccco2)N2CCCC2)c1 (stereo unspecified) 20.1%
O=S1(=O)N=C(Nc2ccc(N3CCOCC3)cc2)c2ccccc21 7.37%
CCN(CC)S(=O)(=O)c1ccc(NC2=NS(=O)(=O)c3ccccc32)cc1 5.33%
CN(C)CCOC(=O)C12CC3(C)CC(C)(CC(C)(C3)C1)C2 20.7%
COc1cc(/C=C2\S/C(=N/S(=O)(=O)c3ccccc3)NC2=O)c([N+](=O)[O-])cc1OC 23%
COc1ccc(S(=O)(=O)/N=C2/NC(=O)/C(=C\c3cc(OC)c(OC)cc3[N+](=O)[O-])S2)cc1 31.5%
Cc1ccnc(NC(c2ccccc2O)c2oc(CO)cc(=O)c2O)c1 (stereo unspecified) 13.4%
COc1cccc(CN2CCN(Cc3nc4c(s3)CCCC4)CC2CCO)c1 (stereo unspecified) 7.56%
N#Cc1ccc(Oc2ccc(S(=O)(=O)N3CCOCC3)cn2)cc1 8.88%
O=C1NC(=O)/C(=C/c2ccccc2Cl)N1 2.2%
O=C1Nc2ccccc2/C1=C/c1ccccc1Cl 4.98%
O=C1CCC(C(=O)OCC(=O)c2ccccc2)N1 (stereo unspecified) -3.04%
Cc1ccc([C@@H]2[C@@H]3C(=O)N(C)C(=O)[C@@H]3[C@]3(C)C(=O)N(Cc4ccccn4)CC(=O)N23)o1 21.8%
CC1=Nc2cccc3cccc(c23)N1 14.5%
CC(C)C1=Nc2cccc3cccc(c23)N1 31.8%
NS(=O)(=O)c1ccc(CNS(=O)(=O)c2ccc3ccccc3c2)cc1 8.92%
O=S1(=O)N=C(N(CCO)/N=C/c2ccccc2)c2ccccc21 -0.93%
CC(=O)Nc1ccc2c(c1)CCc1ccccc1-2 2.87%
O=C(O)CCCc1ccc2c(c1)CCc1ccccc1-2 4.11%
CCCCNC(=S)NNC(=O)c1c(Cl)c(C)nn1C 13.2%
COC(=O)c1ccccc1-c1ccc(/C=C2\C(=O)N(c3ccccc3)N=C2c2ccccc2)o1 -14%
CCN1C(=O)/C(=C\c2ccc(-c3ccc([N+](=O)[O-])cc3OC)o2)SC1=Nc1cccc(C(=O)O)c1 13.7%
Cc1ccc(C(=O)/C=C/c2ccc(-c3ccccc3[N+](=O)[O-])o2)cc1 -1.93%
CC1=NN(c2ccc(Br)cc2)C(=O)/C1=C/c1ccc(-c2ccccc2C(=O)O)o1 33.3%
CCSC1=N/C(=C\c2ccc(-c3ccccc3[N+](=O)[O-])o2)C(=O)S1 45.4%

— PubChem BioAssay AID1903 (Southern Research Specialized Biocontainment Screening …, 2009)
